USP1-UAF1 inh = blocks the human USP1/UAF1 deubiquitinase complex. AID 743255. O94782. recombinant USP1/UAF1, Ub-Rhodamine cleavage fluorescence. Potency, µM (doses to about 57.1 µM), without a hit: at the top dose activity change, negative = inhibition, most hits filed as inhibitors. 390,000 compounds, 0.23% hits; active means well fitted curve in the direction sought with a large enough effect; inconclusive means small, poorly fitted or top-dose-only effect, or another doubt; inactive means no such curve, though single readings can be large; an effect the other way counts as inactive or inconclusive; further: potency means the concentration at half of the fitted maximal effect; on the % scale 0 is the no-effect control and ±100 the full control effect; nearly all actives have a fitted effect of over 60% in size
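In this screen, compounds sit with the deubiquitinase complex (1nM) for 15 min at room temperature before Ub-Rho is added at 150nM final. Fluorescence rise is then followed for 6 reads every 60 seconds.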
FBPA coupling cs = counter-screen for Giardia aldolase inhibitors: coupling enzyme system; coupling enzyme system counterscreen, AmpLite Red fluorescence; activity change, negative = inhibition, % at 58.2 µM, hits read low; 290,000 compounds, 0.67% hits; AID 2472; in the data active means activity change below about -30%; further: on the % scale 0 is the no-effect control and ±100 the full control effect
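Activity here indicates interference with the coupling reaction, not aldolase inhibition. Compounds at 57.5 uM final met coupling enzymes for 10 min at RT; substrate and AmpLite Red detection followed, with a 525/598 nm fluorescence read after 20 min.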
EPAC2 antag = EPAC2 (human) antagonism; EPAC2 GEF exchange of Rap1B-BODIPY-GDP, fluorescence; Potency, µM (doses to about 114 µM), without a hit: top-dose activity, negative = inhibition, usual class: inhibitors; 360,000 compounds, 0.18% hits; active means well fitted curve in the direction sought with a large enough effect; inconclusive means small, poorly fitted or top-dose-only effect, or another doubt; inactive means no such curve, though single readings can be large; an effect the other way counts as inactive or inconclusive; further: potency means the concentration at half of the fitted maximal effect; on the % scale 0 is the no-effect control and ±100 the full control effect; nearly all actives have a fitted effect of over 45% in size
EPAC2 ag = activates human EPAC2 exchange factor; Q8WZA2; EPAC2 activation, biochemical qHTS; response scale: 100% = 6.5 mM cAMP response; Potency, µM (highest dose often 154 µM), for the others: at the highest dose activation, hits mostly activators; 360,000 compounds, 0.079% hits; AID 720711; active means well fitted curve in the direction sought with a large enough effect; inconclusive means small, poorly fitted or top-dose-only effect, or another doubt; inactive means no such curve, though single readings can be large; an effect the other way counts as inactive or inconclusive; further: potency means the concentration at half of the fitted maximal effect; nearly all actives have a fitted effect of over 50% in size
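Each well held 100 nM EPAC2, 250 nM RAP1B-BODIPY-GDP and 50 uM GDP. Fluorescence, read at 5-min intervals to 30 min, was referenced to a 6.5 mM cAMP positive control.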
EPAC1 ag = agonists of human EPAC1 | O95398 | EPAC1 agonist qHTS, biochemical assay; response scale: 100% = response to 6.5 mM cAMP | Potency, µM (top dose mostly 154 µM), without a hit: top-dose activation, most hits filed as activators | 360,000 compounds, 0.073% hits | AID 720707; active means well fitted curve in the direction sought with a large enough effect; inconclusive means small, poorly fitted or top-dose-only effect, or another doubt; inactive means no such curve, though single readings can be large; an effect the other way counts as inactive or inconclusive; further: potency means the concentration at half of the fitted maximal effect; nearly all actives have a fitted effect of over 60% in size
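Normalized to 6.5 mM cAMP, activity reflects EPAC1-catalysed release of BODIPY-GDP from Rap1B, followed kinetically over 30 min at 480 nm excitation, 540 nm emission. Reaction contained 100 nM EPAC1, 250 nM Rap1B-BODIPY-GDP, 50 uM GDP.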
EPAC1 antagonist = blocks human EPAC1 exchange factor | O95398 | EPAC1 GEF assay, Rap1b-BODIPY-GDP exchange fluorescence | Potency, µM (top dose mostly 115 µM), for the others: top-dose activity change, negative = inhibition, usual class: inhibitors | 360,000 compounds, 0.14% hits | AID 720709; active means well fitted curve in the direction sought with a large enough effect; inconclusive means small, poorly fitted or top-dose-only effect, or another doubt; inactive means no such curve, though single readings can be large; an effect the other way counts as inactive or inconclusive;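 further: potency means the concentration at half of the fitted maximal effect; plate controls were vehicle for no effect and positive control for full effect; nearly all actives have a fitted effect of over 50% in size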
CASP1 redox cat = inhibits human caspase-1 in catalase buffer, redox counter-screen | shares compounds with FBPA coupling cs | caspase-1 Ac-WEHD-AFC fluorescence rate, catalase buffer | Potency, µM (doses to about 57.5 µM), for inactives: top-dose activity change, negative = inhibition, actives largely listed as inhibitors | 30 tested, under 10 active
CASP1 inh CRC = confirmation of allosteric or competitive inhibitors of human caspase-1; shares compounds with FBPA coupling cs; purified caspase-1, fluorogenic substrate cleavage; Potency, µM (highest dose often 57.5 µM), inactives show top-dose activity change, negative = inhibition, actives largely listed as inhibitors; 60 compounds, 20% hits
Casp7 confirm = confirmation of allosteric or competitive inhibitors of human caspase-7; Potency, µM (titrated, usually from 57.5 µM), without a hit: at the highest dose activity change, negative = inhibition, most hits filed as inhibitors; AID 897; shares compounds with FBPA coupling cs; 60 tested, under 10 active; recombinant caspase-7, fluorogenic substrate cleavage; active means well fitted inhibition curve with a large enough effect in the main read-out, with a control signal flat, not every such curve was filed as active; inconclusive means small, poorly fitted or top-dose-only effect, or a change in a side signal; inactive means no such curve, though single readings can be large or run the other way
CASP7 redox cys = counter-screen for redox active caspase-7 inhibitors: cysteine buffer. 60 tested, under 10 active. caspase-7 enzyme with cysteine, fluorogenic substrate, redox counterscreen. shares compounds with FBPA coupling cs. Potency, µM (doses to about 57.5 µM), for inactives: at the highest dose activity change, negative = inhibition, hits mostly inhibitors
Casp7 catalase = counter-screen for redox active caspase-7 inhibitors: catalase buffer | shares compounds with FBPA coupling cs | Caspase-7 Ac-DEVD-AFC fluorescence rate, catalase buffer | Potency, µM (highest dose often 57.5 µM), for inactives: at the highest dose activity, negative = inhibition, most hits filed as inhibitors | 30 tested, under 10 active | AID 909
Casp1 cysteine = inhibits caspase-1 in cysteine buffer, redox counter-screen | Potency, µM (series often up to 57.5 µM), inactives show at the top dose activity change, negative = inhibition, usual class: inhibitors | shares compounds with FBPA coupling cs | recombinant caspase-1, fluorogenic substrate, cysteine buffer | 60 tested, under 10 active | AID 929
* marks the source's active call; other numbers are inactive results. In the library only some 0.87% were active in any assay of this set; here they are far more common. Unless noted, the call rests on the fitted dose curve; in most records, active means well fitted inhibition curve with a large enough effect in the main read-out, with a control signal flat; inconclusive means small, poorly fitted or top-dose-only effect, or a change in a side signal; inactive means no such curve, though single readings can be large or run the other way.

How did CCC1CCCCN1C(=O)Cn1c(=O)n(CCCCCC(=O)NCc2ccccc2Cl)c(=O)c2sccc21 (stereo not given) do in these assays?
USP1-UAF1 inh: -16%

Results for Cc1ccsc1C=Nc1ccc(O)cc1 ?
USP1-UAF1 inh: 2.2µM*; FBPA coupling cs: -50*; EPAC2 antag: 50µM*; EPAC2 ag: 10%; EPAC1 ag: 12%; EPAC1 antagonist: 35µM*; CASP1 redox cat: -1%; CASP1 inh CRC: -11%; Casp7 confirm: -3%; CASP7 redox cys: -1%; Casp7 catalase: -6%; Casp1 cysteine: 3%

Results for O=C(Nc1ccc2c(c1)OCO2)C1CCCN(c2nc3ccccc3s2)C1 (stereo not given) ?
USP1-UAF1 inh: -16%; FBPA coupling cs: -7; EPAC2 antag: 1%; EPAC2 ag: -1%; EPAC1 ag: 0%; EPAC1 antagonist: -3%; CASP1 redox cat: 1%; CASP1 inh CRC: -9%; Casp7 confirm: -7%; CASP7 redox cys: -4%; Casp7 catalase: -6%; Casp1 cysteine: 7%

How did COc1cc(-c2noc(-c3cc4cccc(C)c4oc3=O)n2)cc(OC)c1OC do in these assays?
USP1-UAF1 inh: 3%

Results for CCCCCCC(=O)N1CCC(c2nc3c(nnn3Cc3ccccc3Cl)c(=O)[nH]2)CC1 ?
USP1-UAF1 inh: 0%; FBPA coupling cs: -3; EPAC2 antag: -22%; EPAC2 ag: 4%; EPAC1 ag: 18%; EPAC1 antagonist: inconclusive; CASP1 inh CRC: -14%; Casp7 confirm: 4µM*; CASP7 redox cys: 5µM*; Casp1 cysteine: 2%

Results for Cc1ccc(C(=O)N2N=C(c3ccc(NS(C)(=O)=O)cc3)CC2c2cccs2)cc1 (stereo not given) ?
USP1-UAF1 inh: -5%; FBPA coupling cs: -2; EPAC2 antag: -20%; EPAC2 ag: 12%; EPAC1 ag: -4%; EPAC1 antagonist: inconclusive

What do the screens show for `CC1=C(C(=O)Nc2cc(-c3cccc(F)c3)[nH]n2)C2(CCCCC2)OC1=O`?
USP1-UAF1 inh: -19%; FBPA coupling cs: -2; EPAC2 antag: -6%; EPAC2 ag: 2%; EPAC1 ag: -7%; EPAC1 antagonist: -6%; CASP1 redox cat: -2%; CASP1 inh CRC: -8%; Casp7 confirm: -35%; CASP7 redox cys: -38%; Casp7 catalase: -11%; Casp1 cysteine: 3%

What do the screens show for `COc1ccc2c(c1)C(=O)N(c1ccccc1OC)C(=O)C2`?
USP1-UAF1 inh: inconclusive; FBPA coupling cs: -11; EPAC2 antag: -4%; EPAC2 ag: 1%; EPAC1 ag: 2%; EPAC1 antagonist: -21%; CASP1 redox cat: inconclusive; CASP1 inh CRC: inconclusive; Casp7 confirm: -12%; CASP7 redox cys: -7%; Casp7 catalase: -12%; Casp1 cysteine: inconclusive

Results for [C-]1=CC=CC1.[C-]1=CC=CC1.[Cl-].[Cl-].[Ti+4] ?
CASP1 inh CRC: inconclusive; Casp7 confirm: -36%; CASP7 redox cys: -33%; Casp1 cysteine: -14%

Results for CC(C)(C)S(=O)(=O)/C(C#N)=N/Nc1ccc(S(C)(=O)=O)cc1 ?
USP1-UAF1 inh: -17%; FBPA coupling cs: 6; EPAC2 antag: 4%; EPAC2 ag: 2%; EPAC1 ag: 3%; EPAC1 antagonist: -16%

What do the screens show for `COc1ccc2c(c1)Cc1sc(NC(=O)c3cccs3)nc1-2`?
USP1-UAF1 inh: inconclusive; FBPA coupling cs: -35*; EPAC2 antag: 2%; EPAC2 ag: -1%; EPAC1 ag: -2%; EPAC1 antagonist: 1%; CASP1 redox cat: inconclusive; CASP1 inh CRC: -48%; Casp7 confirm: -12%; CASP7 redox cys: -13%; Casp7 catalase: -12%; Casp1 cysteine: -54%

Results for CCC(C)C(=O)Nc1cc(Cl)ccc1C(=O)O (stereo not given) ?
USP1-UAF1 inh: -23%; FBPA coupling cs: 1; EPAC2 antag: 1%; EPAC2 ag: 7%; EPAC1 ag: 10%; EPAC1 antagonist: -10%

Results for O=c1cnnc(SCCc2ccccc2)[nH]1 ?
USP1-UAF1 inh: -20%; FBPA coupling cs: 11; EPAC2 antag: 5%; EPAC2 ag: 7%; EPAC1 ag: 0%; EPAC1 antagonist: -20%; CASP1 redox cat: 4%; CASP1 inh CRC: -6%; Casp7 confirm: -2%; CASP7 redox cys: -6%; Casp7 catalase: 2%; Casp1 cysteine: 5%

What do the screens show for `O=c1cc(-c2ccccc2)oc2cc(O)ccc12`?
USP1-UAF1 inh: -3%; FBPA coupling cs: 3; EPAC2 antag: 0%; EPAC2 ag: 0%; EPAC1 ag: 0%; EPAC1 antagonist: -4%

What do the screens show for `COc1ccc(Cn2c(=O)[nH]c3cc(C(=O)N4CCN(Cc5ccccc5)CC4)ccc3c2=O)cc1`?
USP1-UAF1 inh: -11%; FBPA coupling cs: 4; EPAC2 antag: -10%; EPAC2 ag: 10%; EPAC1 ag: 0%; EPAC1 antagonist: -17%; CASP1 redox cat: -3%; CASP1 inh CRC: -8%; Casp7 confirm: inconclusive; CASP7 redox cys: inconclusive; Casp7 catalase: inconclusive; Casp1 cysteine: 4%

What do the screens show for `CCCC(=O)NNC(=O)CCC(=O)Nc1ccccc1Cl`?
USP1-UAF1 inh: -10%; FBPA coupling cs: -2; EPAC2 antag: 1%; EPAC2 ag: 0%; EPAC1 ag: 8%; EPAC1 antagonist: -18%

How did COc1cc2c(Cc3c4c5c(cc(OC)c(OC)c5c5c(OC)c(OC)ccc35)CCN4C)c3c4c(cc(OC)c(OC)c4c2cc1OC)CCN3C do in these assays?
FBPA coupling cs: -33*; CASP1 inh CRC: inconclusive; Casp7 confirm: -43%; CASP7 redox cys: -8%; Casp1 cysteine: inconclusive
